High-throughput results deposited in PubChem BioAssay by National Center for Advancing Translational Sciences (NCATS).
TRHR ag: agonists of human TRH receptor. P34981. TRHR cells, calcium flux fluo-8, FDSS agonist mode. 0.18% of 360,000 active. activation, % at 2 µM; also: 0% is about no effect
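TRHR-expressing cells, plated overnight in medium with 10% serum, were loaded with fluo-8 calcium dye at room temperature. After a 10 s baseline, library compound was pin-added and calcium release was recorded kinetically (ex 480/em 530) as agonist response.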
D1 agonist: agonists of human D1 dopamine receptor; activation, % at 2 µM; AID 504660; HEK293 T-REx D1 cells, calcium flux, agonist mode; P21728; 1% of 360,000 active; also: 0% is about no effect
Target sequence (P21728 whole entry, looked up): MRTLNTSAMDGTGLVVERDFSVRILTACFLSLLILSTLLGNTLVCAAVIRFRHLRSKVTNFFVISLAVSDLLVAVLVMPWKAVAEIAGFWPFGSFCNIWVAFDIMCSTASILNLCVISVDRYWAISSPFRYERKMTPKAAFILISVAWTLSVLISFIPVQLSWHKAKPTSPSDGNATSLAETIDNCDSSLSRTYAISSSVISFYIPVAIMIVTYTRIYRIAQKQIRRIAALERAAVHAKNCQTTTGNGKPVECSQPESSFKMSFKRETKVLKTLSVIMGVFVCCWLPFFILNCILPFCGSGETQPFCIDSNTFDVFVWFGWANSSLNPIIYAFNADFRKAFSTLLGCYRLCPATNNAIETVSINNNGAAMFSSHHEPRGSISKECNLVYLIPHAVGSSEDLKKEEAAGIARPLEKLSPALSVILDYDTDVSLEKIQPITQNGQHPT
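Inducible HEK293 T-REx D1 cells, force-coupled to calcium signalling, were plated at 4000 cells/well with tetracycline and held overnight at 30 C. After no-wash calcium dye loading, compound-evoked calcium rise over 180 s flagged agonists.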
TRHR enhancer: TRH receptor (human) allosteric enhancement. P34981. TRHR cells, fluo-8 calcium fluorescence, EC20 TRH enhancement. enhancement, % at 2 µM. 0.66% of 360,000 active. AID 493056; in the data active = enhancement above about 30%; also: 0% is about no effect
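TRHR-expressing cells loaded with fluo-8 calcium dye were read kinetically (ex 480/em 530) during compound addition, then stimulated with an EC20 of TRH (10 nM final). Enhancement of the Gq-mediated intracellular calcium response was scored.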
D1 antagonist: human D1 dopamine receptor antagonism; 3.2% of 360,000 active; activity change, negative = inhibition, % at 10 µM; AID 504652; P21728; HEK293 TREx D1 cells, calcium flux, dopamine EC80; stronger effect = lower value; in the data active = activity change below about -30%; also: % is scaled to controls: 0 for no effect and ±100 for the full control effect
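Tetracycline-induced HEK293 Trex D1 cells, force-coupled to calcium, dye-loaded; compounds added and read 180 s, then EC80 dopamine added and calcium flux tracked kinetically another 180 s.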
D1 PAM: human D1 dopamine receptor positive modulation; potentiation, % at 10 µM; AID 504651; 0.036% of 360,000 active; HEK293 TREx D1 cells, calcium flux, dopamine EC20 potentiation; in the data active = potentiation above about 30%; also: 0% is about no effect
* marks the source's active call; other numbers are inactive results; ! = not active in a repeat. The list is not random: actives were taken first. Their share in the collection is about 4.7%. Rule as the data show it, unless noted: active = activation above about 30%; inactive = the rest.

For CSc1nc(N)nc(SCC(=O)Nc2cccc(F)c2)c1C#N the results were TRHR ag -1, D1 agonist 19, TRHR enhancer 5, D1 antagonist -44* and D1 PAM -13.
CC(C)OC(=O)/C(C#N)=C/c1cn(C)c2ccccc12 was read as TRHR ag 0, D1 agonist 1, TRHR enhancer -3, D1 antagonist -39* and D1 PAM 0.
Screening COc1ccccc1NC(=O)CN(c1ccc(C)cc1)S(=O)(=O)c1c(C)n[nH]c1C returned TRHR ag -1, D1 agonist 4, TRHR enhancer 2, D1 antagonist -54* and D1 PAM -8.
Screening CC(=O)c1c(C)[nH]c(C(=O)Nc2cc(S(=O)(=O)N3CCCCC3)ccc2C)c1C returned TRHR ag 0, D1 agonist 4, TRHR enhancer -9, D1 antagonist -31* and D1 PAM -10.
`COc1ccc2c(c1)NC(c1ccc(OCC(C)C)cc1)=NC(c1ccncc1)=N2` gave TRHR ag -2, D1 agonist 2, TRHR enhancer 8, D1 antagonist -4 and D1 PAM 0.
`COc1ccc(C(=O)Nc2cc(-c3nc4ccccc4s3)ccc2OC)cc1` gave TRHR ag 2, D1 agonist 2, TRHR enhancer -5, D1 antagonist -4 and D1 PAM -2.
Screening COc1ccccc1S(=O)(=O)Cc1ccc(C(=O)NCC2CCCO2)o1 (stereo not drawn) returned TRHR ag 0, D1 agonist 1, TRHR enhancer -2, D1 antagonist -36* and D1 PAM 2.
For CN(C(=O)CSc1nnc(-c2ccc([N+](=O)[O-])cc2)o1)c1ccccc1 the results were TRHR ag -1, D1 agonist 6, TRHR enhancer 5, D1 antagonist -6 and D1 PAM 0.
For CCCCNC(=O)C1CC(=O)N(C2CCCCC2)C1 (stereo not drawn) the results were TRHR ag 0, D1 agonist 31*, TRHR enhancer 11, D1 antagonist 136 and D1 PAM 1.
For COc1cc(CNCCNC(=O)c2nonc2N)ccc1OCc1ccc(Cl)cc1 the results were TRHR ag 2, D1 agonist 69*, TRHR enhancer 2, D1 antagonist -22 and D1 PAM -4.
For Cc1ccc(S(=O)(=O)N(C)C)cc1NC(=O)C(C)N(C)CCOc1ccc(Cl)cc1 (stereo not drawn) the results were TRHR ag -2, D1 agonist 30*, TRHR enhancer 19 and D1 antagonist -19.
Screening CN1CCC(Oc2ccc(Sc3ccccc3)cc2)CC1 returned TRHR ag 2, D1 agonist 78*, TRHR enhancer 1, D1 antagonist -28 and D1 PAM -9.
Screening CC1=C(C(=O)Nc2ccccc2)C(c2ccc(C(=O)O)cc2)n2nc(SCC(=O)c3ccc(C)cc3)nc2N1 (stereo not drawn) returned TRHR ag 0, D1 agonist 2, TRHR enhancer 1, D1 antagonist 4 and D1 PAM -3.
Cc1cc(/C=C2\SC(=S)NC2=O)c(C)[nH]1 was read as TRHR ag 11, D1 agonist 33*, TRHR enhancer -1, D1 antagonist 8 and D1 PAM 6.
CCn1c(SCC(=O)Nc2sc(C)c(C)c2C#N)nnc1C(C)C was read as TRHR ag -1, D1 agonist 1, TRHR enhancer 31*, D1 antagonist 11 and D1 PAM -3.
Cc1ccc(-n2nc3c(c2NC(=O)c2ccco2)CS(=O)(=O)C3)c(C)c1 was read as TRHR ag 0, D1 agonist 1, TRHR enhancer 3, D1 antagonist -5 and D1 PAM -4.
For O=C(C1=C[C@@H](c2ccc(Br)cc2)C[C@@H](OCCCCO)O1)N1CCOCC1 the results were TRHR ag 0, D1 agonist -5, TRHR enhancer 3, D1 antagonist -70* and D1 PAM -6.
`CC(C)N1CC2=C(OC(N)=C(C#N)C2c2cccnc2)/C(=C/c2cccnc2)C1` (stereo not drawn) gave TRHR ag 0, D1 agonist 4, TRHR enhancer 34*, D1 antagonist -6 and D1 PAM -5.
`O=C(NCc1ccc2c(c1)OCO2)c1ccc(CSCc2ccc(Cl)cc2)o1` gave TRHR ag 1, D1 agonist 17, TRHR enhancer 1, D1 antagonist -34* and D1 PAM -2.
`O=C(CNc1ccc2ccccc2c1)N/N=C/c1ccc(OC(=O)/C=C/c2ccco2)cc1` gave TRHR ag 0, D1 agonist 1, TRHR enhancer 3, D1 antagonist 11 and D1 PAM -5.
Screening N#Cc1cccc(C(=O)OCC(=O)NC(=O)NC2CCCCC2)c1 returned TRHR ag 0, D1 agonist 5, TRHR enhancer -2, D1 antagonist -2 and D1 PAM -3.
Screening Cc1ccc(C(=O)NCC(=O)OCc2c(F)cccc2Cl)cc1 returned TRHR ag 0, D1 agonist 4, TRHR enhancer 10, D1 antagonist 4 and D1 PAM -3.
`Cc1cc(C)cc(NC(=S)N2CCC(N(C)CC3CCCO3)CC2)c1` (stereo not drawn) gave TRHR ag 0, D1 agonist 0, TRHR enhancer 12, D1 antagonist 10 and D1 PAM -1.
Cc1sc2ncn(CC(=O)N(C)c3ccc(C(C)C)cc3)c(=O)c2c1S(=O)(=O)N1CCC(C)CC1 was read as TRHR ag 1, D1 agonist 1, TRHR enhancer -3, D1 antagonist 0 and D1 PAM 2.
`S=c1[nH]nc(-c2ccccc2Cl)n1/N=C/C=C/c1ccco1` gave TRHR ag 0, D1 agonist 1, TRHR enhancer 19, D1 antagonist -36* and D1 PAM -4.
`CCOc1ccccc1/C=C/C(=O)c1ccc(Cl)cc1` gave TRHR ag 0, D1 agonist 8, TRHR enhancer 0, D1 antagonist -32* and D1 PAM -6.
For CCCCCCc1cc2cc(/C(N)=N/NC(=O)c3ccncc3)c(=O)oc2cc1O the results were TRHR ag 122*, D1 agonist 114*, TRHR enhancer 28 and D1 PAM -1.
Screening COc1cccc(/C=C(\CC(=O)O)c2nc3ccccc3s2)c1 returned TRHR ag 0, D1 agonist 0, TRHR enhancer 34*, D1 antagonist 1 and D1 PAM 0.
For Cc1cc(C)cc(N=Cc2[nH]c3ccc(Br)c(Cl)c3c2O)c1 the results were TRHR ag 36*, D1 agonist 55*, TRHR enhancer 1, D1 antagonist -4 and D1 PAM -4.
Screening Cc1cccc(-c2nnc(C3CCN(S(=O)(=O)c4cccc(Cl)c4)CC3)o2)c1 returned TRHR ag 0, D1 agonist -2, TRHR enhancer -3, D1 antagonist -10 and D1 PAM 0.
For CCCN1C(=O)/C(=C/C=C2\N(CC)c3ccccc3C2(C)C)SC1=S the results were TRHR ag 24, D1 agonist 63*, TRHR enhancer 1, D1 antagonist 0 and D1 PAM -2.
